Laboratory results from PubChem BioAssay (NCI).
Compounds without any hit were thinned out: in the full panel of roughly 83,000, 20% have a hit.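 In brief: 96-well plates, 48 h treatment, single concentration, percent growth endpoint.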

Key:
Test in all cases: NCI-60 one-dose screen, 48 h (100 = growth as untreated, 0 = no growth, -100 = all killed); active = growth percent below 10; inactive = the rest
[1] = system: RPMI-8226 leukemia; settings: 10 µM
[2] = system: OVCAR-5 ovarian; settings: 10 µM
[3] = system: OVCAR-4 ovarian; settings: 10 µM
[4] = system: SK-OV-3 ovarian; settings: 10 µM
[5] = system: OVCAR-3 ovarian; settings: 10 µM
[6] = system: NCI/ADR-RES ovarian; settings: 10 µM
[7] = system: T-47D breast; settings: 10 µM
[8] = system: BT-549 breast; settings: 10 µM
[9] = system: MDA-MB-435 melanoma; settings: 10 µM
[10] = system: SW-620 colon; settings: 10 µM
[11] = system: MCF7 breast; settings: 10 µM unless noted
[12] = system: HCT-116 colon; settings: 10 µM
[13] = system: HCC-2998 colon; settings: 10 µM
[14] = system: KM12 colon; settings: 10 µM
[15] = system: OVCAR-8 ovarian; settings: 10 µM
[16] = system: IGROV1 ovarian; settings: 10 µM
[17] = system: HS 578T breast; settings: 10 µM

Measured: growth

Nc1ccc(NC(=O)c2cccc(N)c2)cc1
inactive: [1] 94.5% | [2] 101% | [3] 104% | [4] 103% | [5] 107% | [6] 111% | [7] 95.9% | [8] 93.3% | [9] 104% | [10] 102% | [11] 105% | [12] 94.4% | [13] 107% | [14] 103%

Cc1ncc(C#N)c(N)n1
inactive: [15] 102% | [2] 99.5% | [3] 92.5% | [4] 117% | [16] 106% | [5] 110% | [17] 92.3% | [6] 100% | [8] 94.4% | [9] 90.2% | [10] 99.9% | [11] 99.7% | [12] 96.7% | [13] 102% | [14] 104%

CC(=O)Nc1cccc(NC(C)=O)n1
inactive: [15] 105% | [2] 143% | [3] 112% | [4] 101% | [5] 112% | [17] 102% | [6] 131% | [7] 87.1% | [8] 107% | [9] 101% | [10] 99.1% | [11] 99% | [12] 98.9% | [13] 130% | [14] 105%

C/C(=N/NC(N)=O)c1ccco1
inactive: [15] 106% | [2] 100% | [3] 110% | [4] 84.1% | [16] 104% | [5] 104% | [17] 110% | [6] 101% | [7] 83.5% | [8] 102% | [9] 107% | [10] 109% | [11] 98.4% | [12] 101% | [13] 92.1% | [14] 102%

O=C(c1ccc(Cl)cc1)c1ccccc1Cl
inactive: [1] 82.8% | [15] 89.6% | [3] 97% | [4] 96.3% | [16] 87.9% | [5] 118% | [7] 74.7% | [8] 91.7% | [9] 106% | [10] 121% | [11] 95.7% | [12] 87.9% | [13] 92.6% | [14] 119%

OC1CCCc2ccccc21 (centres undefined)
inactive: [1] 104% | [2] 100% | [3] 99.2% | [4] 98.7% | [16] 97% | [5] 110% | [17] 96.8% | [6] 108% | [7] 101% | [8] 98.1% | [9] 104% | [10] 107% | [11] 94.1% | [12] 111% | [13] 119% | [14] 109%

Cc1cc(N)c(S(=O)(=O)O)c(N)c1
inactive: [1] 95.6% | [15] 109% | [3] 103% | [4] 100% | [16] 130% | [5] 112% | [7] 89.7% | [8] 57.8% | [9] 101% | [10] 90.8% | [11] 105% | [12] 91.9% | [13] 86.3% | [14] 107%

Brc1cnc2ccccc2c1
inactive: [15] 104% | [2] 96.3% | [3] 118% | [4] 111% | [16] 107% | [5] 99.7% | [6] 102% | [7] 108% | [8] 103% | [9] 105% | [10] 95.8% | [11] 101% | [12] 106% | [13] 100% | [14] 100%

CN(C)C(=O)Oc1cccc([N+](C)(C)C)c1
inactive: [15] 103% | [2] 104% | [3] 83.9% | [4] 107% | [16] 115% | [5] 115% | [17] 107% | [6] 114% | [7] 99.8% | [8] 112% | [9] 105% | [10] 108% | [11] 87% | [12] 109% | [13] 106% | [14] 102%

CCOC(=O)/C(C#N)=C/c1cccc(C)c1
inactive: [15] 103% | [2] 96.1% | [3] 104% | [4] 101% | [5] 106% | [17] 107% | [6] 97.3% | [7] 86.5% | [8] 64.1% | [9] 107% | [10] 103% | [11] 91.3% | [12] 95.9% | [13] 102% | [14] 103%

CC(=O)CC(=O)N(C)C
inactive: [15] 101% | [2] 104% | [3] 101% | [4] 108% | [16] 109% | [5] 112% | [17] 98.3% | [6] 100% | [8] 99.5% | [9] 98.2% | [10] 101% | [11] 94.8% | [12] 95.6% | [13] 108%

c1ccc(Cc2ccccc2)cc1
inactive: [1] 107% | [2] 99.3% | [3] 109% | [4] 113% | [5] 108% | [17] 76.6% | [6] 104% | [7] 93.4% | [8] 123% | [9] 112% | [10] 106% | [11] 113% | [12] 114% | [13] 106% | [14] 98.9%
